# Experimental data: the supplement of paper PMC6555819
# Assays:
# Test in all cases: PBM binding z-score (relative to random genomic background probes); higher = stronger binding; sequences stand for … in GC…GCGATTGACAGCGTAGAATGAAGG
# [1] = test system: FXR:RXRa (NR concentration 270 nM, RXRa partner concentration 90 nM)
# Method in brief: (§1)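 Binding z-scores were set against random background probes. The data came from custom Agilent 4×180K protein-binding microarrays carrying double-stranded probes with 34-nt variable regions, incubated 1 h with ligand-free nuclear receptor dimers. Partner-specific antibodies detected binding, and scanned fluorescence was regression-normalized.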
# [2] = test system: LXRa:RXRa (NR concentration 270 nM, RXRa partner concentration 90 nM)
# Method in brief: as §1
# [3] = test system: LXRa homodimer (NR concentration 270 nM)
# Method in brief: as §1
# [4] = test system: LXRb:RXRa (NR concentration 270 nM, RXRa partner concentration 90 nM)
# Method in brief: as §1
# [5] = test system: PPARa:RXRa (NR concentration 270 nM, RXRa partner concentration 90 nM)
# Method in brief: as §1
# [6] = test system: PPARg:RXRa (NR concentration 180 nM, RXRa partner concentration 90 nM)
# Method in brief: as §1
# [7] = test system: PPARg:RXRa 270nM:90nM, anti-RXR (NR concentration 270 nM, RXRa partner concentration 90 nM)
# Method in brief: as §1
# [8] = test system: PPARg:RXRa 30nM:10nM, anti-RXR (NR concentration 30 nM, RXRa partner concentration 10 nM)
# Method in brief: as §1
# [9] = test system: PPARg:RXRa 90nM:30nM, anti-RXR (NR concentration 90 nM, RXRa partner concentration 30 nM)
# Method in brief: as §1
# [10] = test system: PPARg:RXRa DBDmut IVT, anti-RXR (DBD mutation: RXRa K156A/R161A, NR concentration 270 nM, RXRa partner concentration 90 nM)
# Method in brief: as §1
# [11] = test system: PPARg:RXRa IVT, anti-PPARg (NR concentration 270 nM, RXRa partner concentration 90 nM)
# Method in brief: as §1
# [12] = test system: PPARg homodimer (NR concentration 180 nM)
# Method in brief: as §1
# [13] = test system: PXR:RXRa (NR concentration 270 nM, RXRa partner concentration 90 nM)
# Method in brief: as §1
# [14] = test system: PXR homodimer (NR concentration 270 nM)
# Method in brief: as §1
# [15] = test system: RARa:RXR (NR concentration 270 nM, RXRa partner concentration 90 nM)
# Method in brief: as §1
# [16] = test system: RARa homodimer (NR concentration 270 nM)
# Method in brief: as §1
# [17] = test system: RARb:RXRa (NR concentration 270 nM, RXRa partner concentration 90 nM)
# Method in brief: as §1
Sequence,PBM binding z-score [1],PBM binding z-score [2],PBM binding z-score [3],PBM binding z-score [4],PBM binding z-score [5],PBM binding z-score [6],PBM binding z-score [7],PBM binding z-score [8],PBM binding z-score [9],PBM binding z-score [10],PBM binding z-score [11],PBM binding z-score [12],PBM binding z-score [13],PBM binding z-score [14],PBM binding z-score [15],PBM binding z-score [16],PBM binding z-score [17]
TCGAGGAGGTTACGGGGGCATTCAGGGATGAAGA,5,3.99,0.868,5.71,5.33,6.77,5.92,4.08,5.24,3.43,5.82,2.53,4.07,2.7,4.4,0.971,3.42
CTATGTAGGTTAAGGGGGTCATTCACTTTGAAAG,5.19,5.06,2.92,6.16,5.91,8.46,8.03,5.89,8.28,7.7,7.41,3.47,5.59,4.83,5.77,1.84,3.4
CCGAGTATGTTACGAGGGGGCATTCAGTGCGAAT,1.03,4.44,0.955,3.9,2.28,0.244,1.45,0.332,1.29,1.52,1.95,1.3,3.07,4.74,2.27,0.735,1.15
CTATGCAGGTTAAGGGGGTCATTCAGTTTGAAAG,5.02,5.01,3,6.31,5.63,5.77,6.3,3.13,5.29,4.72,5.58,2.68,5.97,12.4,5.93,1.66,3.52
CTATGTAAGTTAAGGGGGTCATTCAGTTTGAAAG,4.5,4.34,2.4,6.24,5.31,3.92,5.21,2.84,4.55,3.56,5.22,3.28,5.6,10.3,5.28,2.58,3.35
TCGAGCAGGTTACGGGGGCATTCAGGGATGAAGA,2.74,2.64,0.7,4.88,4.14,4.31,4.37,2.24,3.46,2.41,4.12,1.23,3.03,0.942,3.16,0.368,2.53
TCGAGTAGGTTACGGGGGGATTCAGGGATGAAGA,2.95,2.87,1.21,5.21,3.11,5.11,4.06,3.29,4.14,4.94,5.45,3.89,3.86,2.74,3.13,2.04,2.8
CTATGTAGGTTAAGTGGGTCATTCAGTTTGAAAG,1.59,2.35,0.645,2.29,4.58,5.98,5.61,2.89,4.9,7.7,7.89,1.59,2.36,4.47,2.23,0.913,2.15
CCGGGTAGGTTACGAGGGGGCATTCAGTGCGAAT,2.48,7.2,1.5,6.39,3.54,1.6,2.96,1.05,2.49,1.95,4.17,1.56,5,4.47,3.19,0.857,2.21
CTATGTAGGTTAAGGGGGTAATTCAGTTTGAAAG,1.45,2.81,0.813,4.23,4.84,7.58,6.9,5.33,6.78,7.52,7.27,2.67,2.99,1.83,2.31,1.28,2.32
TCGAGTAGGTTACGGGTGCATTCAGGGATGAAGA,0.435,0.756,-0.274,0.94,2.22,2.3,2.7,2.01,2.23,2.9,3.34,0.289,1.62,0.692,1.33,-0.909,0.994
CCGAGTAGGTAACGAGGGGGCATTCAGTGCGAAT,1.91,5.77,0.734,4.7,2.83,1.05,2.41,0.082,1.9,3.83,3.65,0.975,3.42,4.31,2.24,0.592,1.31
CCGAGTAGGATACGAGGGGGCATTCAGTGCGAAT,0.863,1.35,0.542,3.08,1.75,0.323,1.47,0.0307,1.08,0.37,0.975,0.513,2.31,3.26,1.78,-0.298,0.887
CCGAGTAGGTTACGAGGGGGCATTAAGTGCGAAT,2.79,6.98,1.2,6.3,3.38,2.04,3.06,0.817,2.16,4.89,4.4,2.11,4.77,7.4,2.72,0.983,2.15
CCGAGTAGGTTACGACGGGGCATTCAGTGCGAAT,-0.0135,5.81,-0.31,3.38,1.36,0.995,1.17,-0.329,0.19,3.85,3.21,0.811,1.68,0.127,1.17,-0.209,1.23
CCGAGTAGGTTACGAGCGGGCATTCAGTGCGAAT,0.242,7.14,0.879,4.08,0.9,0.617,0.819,-0.546,0.27,4.42,2.97,0.117,1.73,0.506,0.0464,-0.596,0.908
